The values below come from PubChem BioAssay AID2685 (National Center for Advancing Translational Sciences (NCATS), 2010).

About 2,100 (0.66%) of roughly 320,000 compounds were called active. About 53% were inconclusive and are not listed. The call rests on the fitted dose curve; in most records, active means well fitted inhibition curve with a large enough effect in the signal ratio, with a control signal flat (not every such curve was filed as active); inconclusive means small, poorly fitted or top-dose-only effect, or effect the other way, or a change in a side signal; inactive means flat fitted curve, though single readings scatter; the % refers to the signal ratio. The sample as a whole holds a higher share of actives than the screen did.
Potency means the concentration at half of the fitted maximal effect.

A short description of the assay: qHTS Assay for Lipid Storage Modulators in Drosophila S3 Cells.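 On cell number change: cells counted by Cell Tracker Red CMTPX staining in the red channel.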 The note with it: BODIPY lipid droplet fluorescence, 18-24 h, cells fed with added oleic acid; cell number change: measured here: cell count max response; series mostly up to 46.1 µM. A digest of the protocol: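 Laser-scanning cytometry quantifies lipid droplet accumulation (500–530 nm total intensity; droplet/cell object ratio) in oleic acid-fed (400 uM added) Drosophila S3 cells treated with a concentration series. 20 uM Triacsin C defined 100% inhibition.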
(In general: Quantitative high-throughput screening tests each substance at several concentrations.)
In the case of `CCOc1ccccc1N1C(=O)c2ccc(S(=O)(=O)c3ccc(C(=O)O)cc3)cc2C1=O`, the Potency result was “inactive” and the cell number change amounted to 24.2%. Take `COc1ccc(Cc2noc(CN3CCN(Cc4csc(C)n4)CC3)n2)cc1OC`: the Potency entry was “inactive” and the cell number change turned out to be 3.13%.

Take `CCSc1nsc(NC(=O)Nc2ccc(F)cc2F)n1`: the Potency entry was “inactive”. Turning to `CN(C)c1ccc(-c2ccc3c(=O)c4ccccc4n(C)c3c2)cn1`, the Potency was 23.1 µM (active) and the cell number change is -7.49%.

`O=C(CSc1nc(-c2ccc(F)cc2)nc2c1Cc1ccccc1O2)Nc1ccc(C(=O)O)cc1`: the Potency result is “inactive” and the cell number change amounted to -7.56%. For the compound `CN1CCN(C2CCN(Cc3ccc(O)c4ncccc34)CC2)CC1`, the Potency entry is “inactive” and the cell number change is 8.98%. Turning to `CCOC(=O)C1CCN(C(=O)Cn2cnc3sc(C)c(S(=O)(=O)N4CCC(C)CC4)c3c2=O)CC1`, the Potency is 0.58 µM (active) and the cell number change was 14.4%.

As to `Cc1cccc(C)c1N(CC(=O)NCc1ccccc1)C(=O)c1csnn1`, the Potency entry was “inactive” and the cell number change was -7.94%.

Turning to `Cc1ccc2c(c1)S/C(=C\c1cccc[n+]1C)N2CCO`, the Potency result was “inactive” and the cell number change was found to be -6.57%. `COc1ccc(NC(=O)c2ccc(S(=O)(=O)N3CCCCC3)cc2)c(OC)c1`: the Potency entry is “inactive” and the cell number change was determined as -34.1%. For the compound `COc1ccccc1NC(=O)C(C)NS(=O)(=O)c1ccc(Cl)cc1` (stereo not given), the Potency is 6.51 µM (active) and the cell number change stood at 10.9%. With `CCCCN1C(=S)NC[C@@H]1Cc1cccc2ccccc12`, the Potency entry is “inactive” and the cell number change is 2.45%.

Turning to `O=C(COc1ccc2c(c1)CCC2)N1CCN(c2cccc(C(F)(F)F)c2)CC1`, the Potency entry is “inactive” and the cell number change is 20.7%.

Take `O=C(Nc1cccc(C(F)(F)F)c1)c1cc(-c2ccco2)on1`: the Potency result is “inactive” and the cell number change came out at 7.92%.

As to `Cc1cccc(N(CC(=O)Nc2ccccc2F)S(C)(=O)=O)c1`, the Potency was 6.51 µM (active). For the compound `CC1CC(C)CN(C(=O)CNC(=O)c2sc3ccccc3c2Cl)C1` (stereo not given), the Potency is 1.46 µM (active) and the cell number change was -1.35%. `COc1ccc(S(=O)(=O)N2CCN(C(c3ccccc3)c3ccccc3)CC2)cc1NC(C)=O`: the Potency result is “inactive” and the cell number change was 5.87%. Regarding `Cc1onc(-c2ccccc2)c1C(=O)Nc1ccncc1`, the Potency entry is “inactive” and the cell number change is 12.5%.

With `COc1cc(/C=C/C(=O)Nc2ccc3nc4n(c(=O)c3c2)CCCC4)cc(OC)c1OC`, the Potency entry is “inactive” and the cell number change is -7.64%. As for `COc1ccc(-c2csc(NC(=O)CN3C(=O)C4CCCCC4C3=O)n2)c(OC)c1` (stereo not given), the Potency result was “inactive” and the cell number change is -28.9%. `CN(C)CCCNCCCNC(=O)c1ccncc1`: the Potency entry is “inactive” and the cell number change is 10.5%.

Consider `O=C(Nc1ccc(NC(=O)c2cccc([N+](=O)[O-])c2)cc1)c1cccc([N+](=O)[O-])c1`, for which the Potency entry was “inactive” and the cell number change was found to be -4.74%. Consider `COc1ccc(/C=C(\NC(=O)c2ccc(OC)cc2)C(=O)Nc2ccc(C(=O)O)cc2)cc1`, for which the Potency result was “inactive” and the cell number change came to 11.1%. Take `CCn1c(CSc2nc3ccccc3s2)nnc1SCC(=O)c1ccc(O)c(O)c1`: the Potency entry is “inactive” and the cell number change was found to be 8.44%. Consider `CC(=O)Nc1ccc(NC(=S)NC(=O)C2CCCC2)cc1`, for which the Potency result was “inactive” and the cell number change was 16.2%.

On to `COC(=O)c1ccc(C2C(C(=O)OCC(C)C)=C(C)N=C3SCCC(=O)N32)cc1` (stereo not given), for which the Potency result is “inactive” and the cell number change amounted to -2.78%. Take `CC(c1ccccn1)N(CCN(C)C)C(=S)Nc1cccc(F)c1` (stereo not given): the Potency entry was “inactive”. With `Cc1ccc(S(=O)(=O)N(CC(=O)NC2CC2)c2ccc(C)c(Cl)c2)cc1`, the Potency entry is “inactive”. Turning to `N/C(=N\S(=O)(=O)c1cccs1)c1ccccc1`, the Potency entry was “inactive” and the cell number change was 3.91%. For `CCOc1cc(N2CCOCC2)c(OCC)cc1NC(=O)Cn1[nH]c(=O)c2ccccc2c1=O`, the Potency entry is “inactive” and the cell number change is 7.32%. As for `COc1ccc(-c2csc(Nc3ccccc3)[n+]2CC(O)c2ccc([N+](=O)[O-])cc2)cc1` (stereo not given), the Potency entry is “inactive” and the cell number change was -3.41%. Consider `COc1ccc(-n2ncc3c2CC(C)(C)CC3NC(=O)c2ccnn2C)cc1` (stereo not given), for which the Potency was 14.6 µM (active) and the cell number change was -19.1%.

On to `O=C(CSc1ncn[nH]1)N1CCN(S(=O)(=O)c2ccccc2)CC1`, for which the Potency result is “inactive” and the cell number change was found to be 11.4%. Turning to `COCCNC(=O)c1onc(CSc2nc3ccccc3[nH]2)c1C(=O)NCCOC`, the Potency entry was “inactive” and the cell number change was -7.78%.

With `CCc1cc2c(-c3ccccc3)cc(=O)oc2cc1OC(C)C(=O)NCC1CCC(C(=O)O)CC1` (stereo not given), the Potency entry was “inactive” and the cell number change was 17.8%. For `CNS(=O)(=O)c1ccc(NC(=O)c2cncc(Br)c2)cc1`, the Potency entry is “inactive”. As to `Nc1c(C(=O)Nc2ccccc2)sc2nc3c(c(-c4ccco4)c12)CCCC3`, the Potency entry is “inactive” and the cell number change was -3.84%. For the compound `CCOc1cc(-c2cc(-c3ccc(C)o3)nc(N)c2C#N)ccc1O`, the Potency result is “inactive” and the cell number change stood at -0.884%. Take `CS(=O)(=O)N(CC(=O)N1CCN(c2ccccc2F)CC1)C1CCCCC1`: the Potency entry was “inactive” and the cell number change was found to be -9.38%.

As to `Cc1cc(Br)ccc1SCC(=O)N1CCN(S(=O)(=O)c2ccccc2)CC1`, the Potency result was “inactive” and the cell number change came to 10.8%. Turning to `CCCN(CCC)S(=O)(=O)c1nc2nc(C)cc(C)n2n1`, the Potency result is “inactive” and the cell number change turned out to be 8.75%. As to `O=C(O)CCN=C1CCCc2ccccc2N1`, the Potency entry is “inactive” and the cell number change amounted to -7.32%. On to `Cc1c(C(=O)NCc2ccc3c(c2)OCO3)oc2ccc(S(=O)(=O)N3CCCC3)cc12`, for which the Potency entry was “inactive” and the cell number change was -21.4%. In the same order, the values of `CCn1c(=Nc2ccc(N3CCOCC3)cc2)ccc2ccccc21` are 9.2 µM (active) and -184%. As to `Cc1cnc(-c2nnc(N(C)C(=O)C3CCOC3)s2)cn1` (stereo not given), the Potency is 23.1 µM (active) and the cell number change was -7.84%. With `O=C(CSc1ncnc2ccccc12)Nc1cccc(S(=O)(=O)N2CCOCC2)c1`, the Potency entry is “inactive”.

Take `CSc1nnc(-c2ccncc2)n1CCCN1CCCC1=O`: the Potency was 0.731 µM (active) and the cell number change was -16.4%. In the case of `CCOC(=O)Nc1ccc(S(=O)(=O)N2CCC(C)CC2)cc1`, the Potency result was “inactive” and the cell number change was 5.9%.
